We go through 8 molecules from PubChem BioAssay (NCI).

What all share (test): NCI-60 one-dose screen, 48 h (100 = growth as untreated, 0 = no growth, -100 = all killed)
Common to all, as to settings: 10 µM unless noted

Test [1] deals with SR leukemia.
The test system of test [2] is RPMI-8226 leukemia.
Test [3] has as its system OVCAR-8 ovarian.
In test [4] the test system is OVCAR-5 ovarian.
The test system of test [5] is OVCAR-4 ovarian.
Test [6] has as its system SK-OV-3 ovarian.
In test [7] the test system is IGROV1 ovarian.
The subject of test [8] is OVCAR-3 ovarian.
Test [9] deals with NCI/ADR-RES ovarian.
The subject of test [10] is T-47D breast.
Test [11] deals with BT-549 breast.
In test [12] the test system is SW-620 colon.
The subject of test [13] is HCT-116 colon.
Test [14] concerns HCC-2998 colon.
Test [15] deals with KM12 colon.
The subject of test [16] is HS 578T breast.
The subject of test [17] is MDA-MB-435 melanoma.
Test [18] relates to MCF7 breast.
Test [19] relates to MDA-MB-468 breast.

About 83,000 compounds went through this panel and 20% of them were active in at least one assay; those are over-represented in the sample as a whole.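 Activity criterion: percent growth below 10, measured after cells in 96-well plates were exposed to a single compound concentration for 48 hours.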 A number with no mark means an inactive call. Activity calls are given as the source filed them.

With `Cn1cc(-c2cc3nc(-c4cn(C)c5ncccc45)cc(N)n3n2)c2ccccc21`, the growth in test [1] is -28.8% (active); in test [2], -19.1% (active); in [3] it was 10.2%; in test [4], 48.9%; in test [5], 3.01% (active); in test [6] it was 42.8%. The growth in test [7] was 0.888% (active); in [8] it was 6.85% (active); in test [9], 31.2%; in [10] it was 35.1%; in test [11] it was -34.7% (active); in test [12], 20.2%. The figures for the growth in test [13], in [14] and in test [15] were -20% (active), 5.15% (active) and 36.2%, respectively.

As for `O=C(NN1C(=O)/C(=C/C=C/c2ccc([N+](=O)[O-])o2)SC1=S)c1cccc(O)c1`, the growth in test [1] is 2.86% (active); in test [2], -10.1% (active); in test [3] it was -80.3% (active); in [4], -98.5% (active); in [5] it was -100% (active); in test [6], -80.9% (active). Besides, the growth is -97.9% (active) in test [7]; -14.6% (active) in [16]; -32.1% (active) in test [9]; -44.1% (active) in test [10]; -96% (active) in test [11]; -93.3% (active) in [17]. Further, the growth in test [12] is -71.1% (active); in test [18], -61.9% (active); in test [13], -77.1% (active); in [14], -94.8% (active); in [15] it was -92.6% (active); in [19] it was -73.4% (active).

For the molecule `COc1cc(-c2nc3cc(Cl)c(Cl)cc3[nH]2)ccc1OCc1nnc(-c2cccs2)o1`, the growth in test [1] was 31.1%; in test [2], 59.2%; in test [3] it was 38%; in test [4], 83.3%; in test [5], 40.8%; in test [6], 47.8%. The growth in [7] was 59.4%; in test [16] it was 63.9%; in [9], 39.5%; in test [10] it was 84%; in test [11], 28.1%; in test [17], 55.2%. For the same molecule, the growth was 33% in test [12]; 3.79% (active) in [18]; 29% in test [13]; 43.9% in test [14]; 71.5% in test [15]; 46.4% in test [19].

With `O=c1[nH]c2ccccc2cc1CSc1nccc(-c2ccc3ccccc3c2)n1`, the growth in test [1] is 20.6%; in [2], 52.1%; in [3], 79.6%; in [4], 93.7%; in test [5] it was 80.3%; in test [6] it was 84.3%. The growth in [7] is 89.9%; in test [16], 71%; in [9] it was 41.7%; in test [10] it was 41.8%; in [11] it was 44.8%; in [17], 17.3%. The growth is 51.2% in test [12]; 47% in [18]; 41.7% in test [13]; 83.5% in test [14]; 69.6% in test [15]; -17.2% (active) in test [19].

Regarding `Cc1cc2c(cc1Cl)C(=O)/C(=C/c1ccccc1)O2`, the growth in test [1] was 10.1%; in [2] it was 26%; in test [3] it was -24.7% (active); in test [4], 75%; in test [5] it was 9.29% (active); in test [6] it was 71.4%. The growth is -48.2% (active) in test [7]; 21% in [16]; -19.8% (active) in test [9]; -22.8% (active) in [10]; -3.52% (active) in test [11]; 19.7% in test [17]. The growth was 33.9% in test [12]; 17.5% in test [18]; 18.1% in test [13]; 63.6% in test [14]; 17.8% in [15]; 0.644% (active) in test [19].

Consider `CC(=O)Nc1cccc(Nc2nccc(N[C@@H](C)c3ccccc3)n2)c1`, for which the growth in [1] was 2.48% (active); in test [2], 8.53% (active); in [3], 9.3% (active); in test [4], 34.2%; in [5], 50.7%; in [6], 38.9%. For the same molecule, the growth in [7] was 15.9%; in [8] it was 18%; in test [9], 3.58% (active); in test [10] it was 40.2%; in test [11], 9.69% (active); in test [17], 18.7%. Also, the growth in [18] was 16.5%; in test [13], 9.73% (active); in [14], 27.1%; in test [15], 3.5% (active); in test [19], 18.1%.

As for `CN(C)c1ccnc(CNCCSC2(c3ccc(C(F)(F)F)cc3)c3ccccc3C=Cc3ccccc32)c1`, the growth in [1] is -53% (active); in test [2] it was -48.9% (active); in [3] it was -77.2% (active); in test [4], 1.89% (active); in [5], 13%; in test [6], 8.64% (active). Moreover, the growth in test [7] was 9.31% (active); in test [16], -18% (active); in test [9], -73.6% (active); in test [10], -60.8% (active); in test [11], -6.19% (active); in test [17] it was -78.3% (active). For the same molecule, the growth in test [12] was -82.8% (active); in [18], -89.2% (active); in test [13], -37.8% (active); in test [14], -93.9% (active); in test [15], -31.5% (active); in [19], -57.7% (active).

On to `CCC(C)(C)c1ccc(OCCCCCCN2CCN(c3ccncc3)CC2)cc1`, for which the growth in test [1] is -27.5% (active); in [2], -44.5% (active); in test [3], 54%; in test [4] it was 65.7%; in test [5] it was 47.7%; in [6], 38.5%. For the same molecule, the growth is 49.8% in [7]; -7.9% (active) in test [16]; 19% in [9]; -44.4% (active) in test [10]; -44.2% (active) in test [11]; -0.134% (active) in test [17]. The growth in test [12] is -62% (active); in test [18], -58.1% (active); in test [13], -69.3% (active); in test [14], -74.1% (active); in [15], 7.93% (active); in test [19], -81.5% (active).
